Activity calls are given as the source filed them.
Columns and labels:
Albumin (Bos taurus) = Albumin (Bos taurus) (UniProt P02769); assay: bovine serum albumin binders on microarray, profiling panel, artefact control for SMM control protein annotation, biochemical, small-molecule microarray, Alexa647 label, 635/667 nm fluorescence (AID 1118); details: BSA-A647 binding, fluorescence 635 nm, higher = more signal;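 also: score merges 667 nm emission intensity and signal-to-noise per printed compound spot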
[1] = small-molecule microarray binders of probe aXIP, primary screen, biochemical, NeuroSMM set, 635/667 nm fluorescence (AID 1119); details: higher = more signal, called active from +8 up or from −8 down;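 also: probe is the protein aXip251-270 applied at 1 µg/mL to compound-printed slides; binding of probe to printed compounds measured as 667 nm fluorescence plus signal to noise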
[2] = small-molecule binders of probe aNOTCH3, primary screen, biochemical, small-molecule microarray, 635/667 nm fluorescence (AID 1120); details: higher = more signal;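 also: probe is a biotin-tagged antibody raised against NOTCH3 rather than NOTCH3 protein; score merges spot fluorescence near 667 nm with spot signal to noise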
[3] = small-molecule binders of probe aNOTCH2, primary screen, biochemical, small-molecule microarray, 635/667 nm fluorescence (AID 1121); details: higher = more signal;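 also: score merges feature fluorescence read at 667 nm with its signal to noise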
[4] = molecular target: Carbonic anhydrase 2 (Homo sapiens) (UniProt P00918); assay: CAII small-molecule binders, profiling panel, biochemical, small-molecule microarray, Alexa647-labelled CAII (AID 1122); details: CAII-A647 binding fluorescence, higher = more signal
[5] = COS7 lysate on small-molecule microarray, probe aHis, 635 nm (AID 1123); details: COS7 cell lysate, fluorescence, higher = more signal;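 also: z-score combines 667nm fluorescence intensity with signal-to-noise per printed compound spot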
[6] = compound binding in COS7 lysate, probe aLAP1, primary screen, cell lysate, small-molecule microarray (AID 1124); details: probe aLAP1, fluorescence, higher = more signal;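 also: lysate comes from COS7 cells expressing LAP1 and is applied at 0.3 µg/mL; score merges spot fluorescence near 667 nm with signal-to-noise over triplicate slides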
Sam68 (KHDRBS1) = assay: Sam68 small-molecule binders, primary screen, biochemical, small-molecule microarray, 635 nm fluorescence (AID 1125); details: small-molecule microarray binding, higher = more signal;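 also: score merges 667 nm channel intensity with signal to noise over triplicate slides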
[7] = test system: Chordin-like protein 2 (CHRDL2); assay: CHRDL2 small-molecule binders, primary screen, biochemical, small-molecule microarray, 635 nm fluorescence (AID 1126); details: small-molecule microarray binding, fluorescence 635 nm; higher = more signal;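 also: printed compound slides probed with Chrdl2 protein at 4 µg/mL for 1 h at 4 C; score merges 667 nm emission intensity with signal to noise over three replicate slides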
[8] = molecular target: Concanavalin-A (Canavalia ensiformis) (UniProt P02866); assay: ConA small-molecule binders, primary screen, artefact control for SMM control protein annotation, biochemical, small-molecule microarray, Alexa647 label, 635 nm (AID 1127); details: ConA-A647 binding fluorescence, higher = more signal;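 also: z combines 667 nm emission intensity with signal-to-noise across three replicate slides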
[9] = anti-His antibody binders, primary screen, artefact control for SMM control protein annotation, biochemical, small-molecule microarray, 635 nm fluorescence (AID 1128); details: anti-His Alexa647 antibody binding, higher = more signal;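 also: score merges feature fluorescence with signal-to-noise for each printed compound spot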
[10] = test system: Human papillomavirus type 1a E7 protein (residues 1-88); assay: HPV1a E7 small-molecule binders, primary screen, biochemical, small-molecule microarray, residues 1-88, 635 nm (AID 1129); details: small-molecule microarray binding, fluorescence 635 nm; higher = more signal
[11] = molecular target: Focal adhesion kinase 1 (Homo sapiens) (UniProt Q05397); assay: small-molecule microarray binders of FAK, primary screen, biochemical, 635/667 nm fluorescence, BSA, DTT (AID 1130); details: PTK2 binding, 635 nm fluorescence, higher = more signal;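 also: composite of spot emission at 667 nm and signal to noise over triplicate slides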
[12] = test system: Fibrinogen (Alexa647-labelled); assay: fibrinogen binders on compound microarrays, profiling panel, artefact control for SMM control-protein annotation, biochemical, small-molecule microarray, 635/667 nm fluorescence (AID 1131); details: fibrinogen-A647 binding fluorescence, higher = more signal;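 also: z-score merges 667 nm fluorescence with per-spot signal-to-noise over triplicate slides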
[13] = molecular target: Follistatin (Homo sapiens) (UniProt P19883); assay: follistatin binders on small-molecule microarrays, primary screen, biochemical, small-molecule microarray, 635/667 nm fluorescence (AID 1132); details: FST binding, 635 nm fluorescence, higher = more signal
[14] = molecular target: Fibroblast growth factor 2 (Homo sapiens) (UniProt P09038); assay: FGF2 binders on small-molecule microarrays, primary screen, biochemical, small-molecule microarray, 635/667 nm fluorescence (AID 1133); details: small-molecule microarray binding, FGF2, fluorescence 635/667; higher = more signal
[15] = mitochondrial membrane potential change in A549 cells, profiling panel, cell-based, JC-1 fluorescence, basal, 24 h, 100 nL (AID 1138); details: higher = more signal;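 also: A549 lung adenocarcinoma cells under basal conditions with no added stimulus; test concentration not given here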
Lefty1 = Lefty1 binders on small-molecule microarrays, primary screen, biochemical, small-molecule microarray, 635/667 nm fluorescence (AID 1139); details: small-molecule microarray binding, fluorescence 635/667; higher = more signal
[16] = test system: wheat germ agglutinin (Triticum aestivum), Alexa647-labelled; assay: wheat germ agglutinin binders on compound microarrays, profiling panel, artefact control for SMM control-protein annotation, biochemical, small-molecule microarray, 635/667 nm fluorescence (AID 1140); details: WGA-A647 binding, 635 nm fluorescence, higher = more signal;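 also: score merges 667 nm feature emission with signal to noise over triplicate slides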
[17] = molecular target: Luciferin 4-monooxygenase (Photinus pyralis) (UniProt P08659); assay: firefly luciferase enzyme inhibitors, primary screen, biochemical, luminescence, purified enzyme, 2006 set (AID 1141); details: SteadyGlo luminescence, 30 min, higher = more signal, called active from +8 up or from −8 down;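 also: cell-free assay with purified firefly luciferase at 100 ng per well in PBS; test concentration not given here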
Luciferin 4-monooxygenase (Photinus pyralis), sequence (P08659 whole entry, looked up): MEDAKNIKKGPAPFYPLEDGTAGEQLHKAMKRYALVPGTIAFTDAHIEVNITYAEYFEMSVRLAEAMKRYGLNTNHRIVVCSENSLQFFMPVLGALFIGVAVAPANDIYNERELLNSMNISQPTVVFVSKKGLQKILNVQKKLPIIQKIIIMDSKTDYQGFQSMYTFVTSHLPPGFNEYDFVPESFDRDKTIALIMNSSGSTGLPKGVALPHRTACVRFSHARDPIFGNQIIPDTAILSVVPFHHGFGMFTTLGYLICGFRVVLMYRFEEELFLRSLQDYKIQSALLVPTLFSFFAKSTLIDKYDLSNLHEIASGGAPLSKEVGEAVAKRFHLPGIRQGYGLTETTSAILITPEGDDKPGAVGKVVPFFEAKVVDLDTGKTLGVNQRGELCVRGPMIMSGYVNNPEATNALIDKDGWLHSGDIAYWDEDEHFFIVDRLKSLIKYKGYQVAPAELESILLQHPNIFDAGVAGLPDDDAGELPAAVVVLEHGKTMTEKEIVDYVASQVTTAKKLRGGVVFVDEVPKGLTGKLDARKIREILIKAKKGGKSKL

Focal adhesion kinase 1 (Homo sapiens), sequence (Q05397 whole entry, looked up): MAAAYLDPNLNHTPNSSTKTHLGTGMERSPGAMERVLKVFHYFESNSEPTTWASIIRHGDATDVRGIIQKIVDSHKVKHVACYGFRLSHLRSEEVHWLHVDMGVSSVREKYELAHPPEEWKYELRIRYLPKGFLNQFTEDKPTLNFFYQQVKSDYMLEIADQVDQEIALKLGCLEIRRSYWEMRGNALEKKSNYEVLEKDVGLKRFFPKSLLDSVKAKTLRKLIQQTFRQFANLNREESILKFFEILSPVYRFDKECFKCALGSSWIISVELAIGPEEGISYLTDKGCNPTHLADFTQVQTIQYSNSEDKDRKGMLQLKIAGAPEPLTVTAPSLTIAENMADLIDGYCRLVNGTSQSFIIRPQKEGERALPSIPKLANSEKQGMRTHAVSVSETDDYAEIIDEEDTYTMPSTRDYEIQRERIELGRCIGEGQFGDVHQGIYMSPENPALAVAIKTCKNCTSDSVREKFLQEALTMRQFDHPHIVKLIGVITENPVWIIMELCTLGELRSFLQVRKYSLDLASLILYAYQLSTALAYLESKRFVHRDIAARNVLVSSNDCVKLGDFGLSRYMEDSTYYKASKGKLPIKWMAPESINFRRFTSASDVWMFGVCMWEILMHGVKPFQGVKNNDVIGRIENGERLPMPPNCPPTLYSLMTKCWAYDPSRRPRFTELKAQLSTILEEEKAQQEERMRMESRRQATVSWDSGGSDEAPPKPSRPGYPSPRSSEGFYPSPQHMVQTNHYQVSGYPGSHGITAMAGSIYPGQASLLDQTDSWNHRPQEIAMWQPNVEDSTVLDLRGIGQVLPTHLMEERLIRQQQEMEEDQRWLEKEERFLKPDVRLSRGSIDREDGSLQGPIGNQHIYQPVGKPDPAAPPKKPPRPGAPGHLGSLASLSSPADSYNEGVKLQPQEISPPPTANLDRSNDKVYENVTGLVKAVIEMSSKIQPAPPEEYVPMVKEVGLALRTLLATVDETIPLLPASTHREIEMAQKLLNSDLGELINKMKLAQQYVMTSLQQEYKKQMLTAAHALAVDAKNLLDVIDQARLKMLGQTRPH
Follistatin (Homo sapiens), sequence (P19883 whole entry, looked up): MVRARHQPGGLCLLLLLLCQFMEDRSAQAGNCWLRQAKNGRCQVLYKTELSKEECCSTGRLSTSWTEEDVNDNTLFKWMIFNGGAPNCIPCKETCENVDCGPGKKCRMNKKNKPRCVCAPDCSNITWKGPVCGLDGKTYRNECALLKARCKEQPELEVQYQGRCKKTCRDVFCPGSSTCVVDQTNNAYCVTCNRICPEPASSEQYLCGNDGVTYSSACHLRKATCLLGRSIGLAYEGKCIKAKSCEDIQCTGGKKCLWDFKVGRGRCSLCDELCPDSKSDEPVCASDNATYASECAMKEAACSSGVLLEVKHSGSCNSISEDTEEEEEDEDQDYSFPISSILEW
Albumin (Bos taurus), sequence (P02769 whole entry, looked up): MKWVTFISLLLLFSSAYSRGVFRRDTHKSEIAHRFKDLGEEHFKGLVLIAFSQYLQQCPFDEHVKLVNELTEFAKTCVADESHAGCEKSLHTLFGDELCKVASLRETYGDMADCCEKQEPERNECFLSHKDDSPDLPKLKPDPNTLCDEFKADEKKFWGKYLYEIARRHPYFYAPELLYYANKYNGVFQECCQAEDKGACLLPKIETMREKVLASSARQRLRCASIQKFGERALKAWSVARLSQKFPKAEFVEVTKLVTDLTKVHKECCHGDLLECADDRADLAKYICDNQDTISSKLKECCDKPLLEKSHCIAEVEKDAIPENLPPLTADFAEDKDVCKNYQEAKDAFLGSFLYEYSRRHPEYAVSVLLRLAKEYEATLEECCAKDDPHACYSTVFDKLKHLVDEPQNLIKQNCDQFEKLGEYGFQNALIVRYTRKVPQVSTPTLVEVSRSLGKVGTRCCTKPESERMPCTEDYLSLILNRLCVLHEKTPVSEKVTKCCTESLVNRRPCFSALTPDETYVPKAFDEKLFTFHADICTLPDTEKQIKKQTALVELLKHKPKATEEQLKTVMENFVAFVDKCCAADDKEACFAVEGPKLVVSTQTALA
Concanavalin-A (Canavalia ensiformis), sequence (P02866 whole entry, looked up): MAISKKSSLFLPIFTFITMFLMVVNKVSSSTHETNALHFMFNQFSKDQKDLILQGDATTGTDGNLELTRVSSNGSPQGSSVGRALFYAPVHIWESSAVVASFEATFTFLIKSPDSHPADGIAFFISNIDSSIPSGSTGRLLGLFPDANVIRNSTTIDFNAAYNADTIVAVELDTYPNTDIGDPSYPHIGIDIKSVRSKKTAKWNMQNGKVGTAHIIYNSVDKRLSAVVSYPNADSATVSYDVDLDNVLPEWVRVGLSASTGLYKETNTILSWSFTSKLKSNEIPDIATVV
Fibroblast growth factor 2 (Homo sapiens), sequence (P09038 whole entry, looked up): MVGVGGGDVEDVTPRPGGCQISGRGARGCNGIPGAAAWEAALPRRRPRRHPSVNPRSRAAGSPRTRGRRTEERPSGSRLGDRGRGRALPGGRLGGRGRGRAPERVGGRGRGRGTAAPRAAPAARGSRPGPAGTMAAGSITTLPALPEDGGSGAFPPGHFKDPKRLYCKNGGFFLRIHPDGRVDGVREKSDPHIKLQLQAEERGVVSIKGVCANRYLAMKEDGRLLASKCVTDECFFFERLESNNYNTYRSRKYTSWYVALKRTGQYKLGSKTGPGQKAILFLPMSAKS

Structure (SMILES) | composite z-score (Albumin (Bos taurus)) | composite Z-score [1] | composite z-score [2] | composite z-score [3] | composite z-score [4] | composite z-score [5] | composite z-score [6] | composite z-score (Sam68 (KHDRBS1)) | composite z-score [7] | composite z-score [8] | composite z-score [9] | composite z-score [10] | composite z-score [11] | composite z-score [12] | composite z-score [13] | composite z-score [14] | z-score [15] | composite z-score (Lefty1) | composite z-score [16] | z-score [17]
C[N+](C)(C)CCCC[C@@H]1NC(=O)[C@@H]2C[C@H](C(=O)NCCCCCNC(=O)CS)[C@H](c3cccc(OCCO)c3)N2C1=O | 0.666 | 0.0831 (inactive) | 0.0287 | -0.0662 | 0.399 | 0.46 | -0.343 | 0.765 | 0.361 | 0.88 | 0.664 | 0.14 | 0.0046 | 0.909 | 1.25 | 1.5 | 1.71 | 0.272 | 0.134 | -1.68 (inactive)
COc1ccccc1CN1C(=O)c2ccccc2[C@](Cc2ccccc2I)(C(=O)NCCN2CCOCC2)[C@@H]1c1ccc(CO)cc1 | 0.655 | -0.0337 (inactive) | 0.0629 | -0.0288 | 0.646 | 1.71 | 1.01 | 1.29 | 0.617 | 1.1 | 0.74 | 1.18 | 0.467 | 0.913 | 1.41 | 1.39 | 2.51 | 0.988 | 0.718 | -1.06 (inactive)
CC(C)[Si](C#C[Si](C(C)C)(C(C)C)C(C)C)(O[C@H](C)c1cn(Cc2cccc(Cl)c2)nn1)C(C)C | 0.811 | -0.596 (inactive) | -0.0647 | -0.147 | 0.554 | 0.842 | -0.34 | 1.28 | 0.226 | 0.8 | 0.604 | 1.11 | 0.586 | 0.715 | 0.396 | 0.67 | 2.01 | 0.714 | 1.17 | -1.11 (inactive)
COCCOC(=O)N1C(=O)[C@@]2(c3cc(C#CCNC(N)=O)ccc31)[C@H](C(=O)N1CCCCCCC1)[C@H]1C(=O)O[C@H](c3ccccc3)[C@H](c3ccccc3)N1[C@@H]2c1ccc(OCCO)cc1 | 0.27 | 0.32 (inactive) | 0.331 | 0.0245 | 0.244 | 0.46 | 1.32 | 0.653 | 0.298 | 0.979 | -0.456 | 0.492 | 0.423 | 0.577 | 1.15 | 0.126 | -1.6 | 0.577 | 0.534 | -1.19 (inactive)
[N-]=[N+]=Nc1ccccc1[C@@H]1OC(c2ccc(OCCCO)cc2)=N[C@]1(CCS(=O)(=O)c1ccccc1)C(=O)NCc1ccccc1 | 0.976 | 1.08 (inactive) | 0.752 | 0.38 | 0.749 | 2.86 | 0.48 | 1.29 | -0.612 | 1.11 | 1.13 | 0.742 | 1.03 | 0.982 | 1.3 | 1.06 | 0.27 | -0.141 | 1.2 | -11.9 (active)
Cc1ccc(S[C@]2(C(=O)O)CC(=O)N(Cc3ccccc3C(F)(F)F)[C@@H]2c2ccc(CO)cc2)cc1 | -0.283 | -0.612 (inactive) | -0.128 | -0.164 | 0.653 | 1.79 | -0.67 | -0.298 | -1.6 | -0.373 | -0.916 | -0.543 | 0.0068 | -0.772 | -0.238 | -1.18 | 0.391 | -1.27 | -0.475 | 0.989 (inactive)
COCCOC(=O)N1C(=O)[C@@]2(c3cc(C#Cc4ccc(OC)cc4)ccc31)[C@H](C(N)=O)[C@H]1C(=O)O[C@H](c3ccccc3)[C@H](c3ccccc3)N1[C@@H]2c1ccc(OCCO)cc1 | -0.884 | 0.393 (inactive) | 0.43 | -0.0984 | 0.332 | 1.79 | 0.52 | 1.3 | 0.714 | 0.921 | 1.71 | 1.21 | 0.398 | 0.898 | 1.28 | 1.55 | -1.96 | 0.997 | 0.695 | -0.297 (inactive)
CC(C)C[C@H]1NC(=O)[C@H](C)NC(=O)[C@@]23C(=O)N[C@@H](Cc4ccccc4)C2[C@H](C)[C@@]2(C)O[C@H]2C3/C=C/C/C=C\CNC1=O (stereo not given in full) | 0.876 | -0.155 (inactive) | -0.227 | -0.172 | 0.734 | -0.38 | -0.229 | 0.371 | 0.409 | -0.565 | 0.528 | -0.071 | -0.0739 | -1.65 | 0.321 | -0.28 | 0.141 | 0.253 | 0.649 | -0.8 (inactive)
COc1ccc(C#Cc2ccc3c(c2)[C@]2(C(=O)N3)[C@H](C(N)=O)[C@H]3C(=O)O[C@H](c4ccccc4)[C@H](c4ccccc4)N3[C@@H]2c2ccc(O)cc2)cc1 | 0.49 | 0.312 (inactive) | -0.0947 | -0.148 | 0.414 | 2.27 | 0.211 | 0.902 | -0.0806 | 0.985 | 1.69 | 1.22 | 1.6 | 0.844 | 0.658 | 0.717 | -1.4 | 0.339 | 0.317 | 0.734 (inactive)
CCCCCCC#C[Si](O[C@H](c1ccccc1)c1cn(Cc2cccc(Cl)c2)nn1)(C(C)C)C(C)C | 0.31 | 0.242 (inactive) | -0.0647 | -0.104 | 0.205 | 0.186 | -0.124 | 0.581 | 0.141 | 0.57 | 1.16 | 0.696 | 0.035 | 0.201 | 0.363 | 0.142 | 1.4 | 0.234 | 0.403 | 0.163 (inactive)
CC(C)C[C@@H]1NC(=O)[C@@H]2C[C@H](C(=O)NCc3ccc(F)cc3)[C@H](c3ccc(O)cc3)N2C1=O | -0.674 | 0.63 (inactive) | -0.222 | -0.126 | 0.47 | 2.61 | 0.38 | 0.425 | 0.448 | 1.18 | 2.13 | 0.0885 | 0.317 | 0.248 | 1.34 | 1.91 | 0.634 | 0.689 | -0.299 | -0.0763 (inactive)
